In the emibetuzumab library of Makowski et al. (2022):
The other results are listed elsewhere or left out. The true hit rate is not given.

B1: VH:VL chains; a variant is named by its letters at X, in order (parent)
chain 1: QVQLVQSGAEVKKPGASVKVSCKASGYTFTDYXMHWVRQAPGQGLEWMGXVNPNXXXTTYNQKFEGRVTMTTDTSTSTAYMELRSLRSDDTAVYYCARXNXLDXWGQGTTVTVSS
chain 2: DIQMTQSPSSLSASVGDRVTITCSVSSSVSSIYLHWYQQKPGKAPKLLIYSTSNLASGVPSRFSGSGSGTDFTLTISSLQPEDFATYYCQVYSGYPLTFGGGTKVEIK

Variants of: B1
Test: yeast display scFab, FACS + sequencing
Conditions: with MET
How it was run: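 For FACS, yeast displaying a heavy-chain CDR mutant scFab library were labelled with 1 nM HGFR-Fc and anti-Myc (PBSB, 1% milk, 3 h, room temperature), and the top 50% antigen-positive cells were gated. Input and round-3 sorted populations were deep sequenced in two replicates. The binding call was positive for sequences occurring in both antigen-positive samples and negative for sequences occurring only in input.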

**Q.** Which antigen binding call does the source give for VKGAGAAS here?
**A.** Its antigen binding call is “no binding”.

**Q.** With VRRGGAAS as the variant, how does the antigen binding call read?
**A.** The antigen binding call was “binds”.

**Q.** For VRRTSAAS, which antigen binding call is on record?
**A.** The antigen binding call was “no binding”.

**Q.** With FRRGGAAS as the variant, how does the antigen binding call read?
**A.** Its antigen binding call is “binds”.

**Q.** YRRGGAAS was tested. Which antigen binding call did it give?
**A.** The antigen binding call was “binds”.

**Q.** With DEGGTAGA as the variant, how does the antigen binding call read?
**A.** Its antigen binding call is “no binding”.

**Q.** Which antigen binding call does the source give for YRRGGSWV here?
**A.** Its antigen binding call is “binds”.

**Q.** Which antigen binding call does the source give for FRRRGSLV here?
**A.** Its antigen binding call is “binds”.

**Q.** YRRRGYLV was tested. Which antigen binding call did it give?
**A.** The antigen binding call was “no binding”.

**Q.** For FGRRGAGV, which antigen binding call is on record?
**A.** The antigen binding call was “no binding”.

**Q.** Which antigen binding call does the source give for YRRRGSVV here?
**A.** Its antigen binding call is “binds”.

**Q.** With YRRRGSLV as the variant, how does the antigen binding call read?
**A.** Its antigen binding call is “binds”.

**Q.** With YGETGFWY as the variant, how does the antigen binding call read?
**A.** The antigen binding call was “no binding”.

**Q.** For DKTKSDWV, which antigen binding call is on record?
**A.** Its antigen binding call is “no binding”.

**Q.** For VAREGDLA, which antigen binding call is on record?
**A.** Its antigen binding call is “no binding”.

**Q.** For AARADDVY, which antigen binding call is on record?
**A.** Its antigen binding call is “no binding”.

**Q.** For VRGAGSWV, which antigen binding call is on record?
**A.** The antigen binding call was “no binding”.

**Q.** VRRRGSWV was tested. Which antigen binding call did it give?
**A.** The antigen binding call was “binds”.

**Q.** VRRGGAWV was tested. Which antigen binding call did it give?
**A.** Its antigen binding call is “no binding”.

**Q.** For YRRRGAWV, which antigen binding call is on record?
**A.** Its antigen binding call is “binds”.

**Q.** How did the antigen binding call turn out when YRRRGSWV was run?
**A.** The antigen binding call was “binds”.

**Q.** How did the antigen binding call turn out when YRRGGAWV was run?
**A.** Its antigen binding call is “binds”.

**Q.** Which antigen binding call does the source give for VTEEGSWV here?
**A.** The antigen binding call was “no binding”.

**Q.** For DEGKDDVA, which antigen binding call is on record?
**A.** The antigen binding call was “no binding”.

**Q.** Which antigen binding call does the source give for DTGGGDAY here?
**A.** Its antigen binding call is “no binding”.

**Q.** DTTEASLV was tested. Which antigen binding call did it give?
**A.** The antigen binding call was “no binding”.

**Q.** With FRGRDFVA as the variant, how does the antigen binding call read?
**A.** Its antigen binding call is “no binding”.

**Q.** How did the antigen binding call turn out when FRGRDSVA was run?
**A.** The antigen binding call was “binds”.

**Q.** For FRGRSSVA, which antigen binding call is on record?
**A.** The antigen binding call was “binds”.

**Q.** How did the antigen binding call turn out when DRGRDDVA was run?
**A.** Its antigen binding call is “no binding”.

**Q.** Which antigen binding call does the source give for DTGTSDLY here?
**A.** Its antigen binding call is “no binding”.

**Q.** Which antigen binding call does the source give for FARAGDWV here?
**A.** Its antigen binding call is “no binding”.

**Q.** How did the antigen binding call turn out when FEAGDDGV was run?
**A.** The antigen binding call was “no binding”.

**Q.** How did the antigen binding call turn out when FEATAAGS was run?
**A.** Its antigen binding call is “no binding”.

**Q.** Which antigen binding call does the source give for VRAGDAGV here?
**A.** Its antigen binding call is “no binding”.

**Q.** FRAGGVGV was tested. Which antigen binding call did it give?
**A.** The antigen binding call was “no binding”.

**Q.** With FRAGGAGV as the variant, how does the antigen binding call read?
**A.** The antigen binding call was “binds”.

**Q.** With FRARGAGS as the variant, how does the antigen binding call read?
**A.** The antigen binding call was “binds”.

**Q.** For FRAGDAGV, which antigen binding call is on record?
**A.** Its antigen binding call is “binds”.

**Q.** Which antigen binding call does the source give for FRARGAGV here?
**A.** Its antigen binding call is “binds”.

**Q.** Which antigen binding call does the source give for VKGRADWV here?
**A.** Its antigen binding call is “no binding”.

**Q.** For FRAGGSSV, which antigen binding call is on record?
**A.** The antigen binding call was “binds”.

**Q.** YRERAAGY was tested. Which antigen binding call did it give?
**A.** The antigen binding call was “binds”.

**Q.** Which antigen binding call does the source give for YRGRSAGY here?
**A.** Its antigen binding call is “binds”.

**Q.** Which antigen binding call does the source give for YRGRTAAY here?
**A.** The antigen binding call was “binds”.

**Q.** With YRGRTAAF as the variant, how does the antigen binding call read?
**A.** The antigen binding call was “binds”.

**Q.** How did the antigen binding call turn out when SAGRSDLV chain 1 R67H was run?
**A.** The antigen binding call was “no binding”.

**Q.** SEARSDWV was tested. Which antigen binding call did it give?
**A.** The antigen binding call was “no binding”.

**Q.** AARADAGA was tested. Which antigen binding call did it give?
**A.** The antigen binding call was “no binding”.

**Q.** With YRGRSASY as the variant, how does the antigen binding call read?
**A.** The antigen binding call was “binds”.

**Q.** For YTKETAAD, which antigen binding call is on record?
**A.** The antigen binding call was “no binding”.

**Q.** For YRGRSAAY, which antigen binding call is on record?
**A.** Its antigen binding call is “binds”.

**Q.** YRTRDDLY was tested. Which antigen binding call did it give?
**A.** Its antigen binding call is “no binding”.

**Q.** Which antigen binding call does the source give for FKGRSASY here?
**A.** Its antigen binding call is “no binding”.

**Q.** With YGKRDASY as the variant, how does the antigen binding call read?
**A.** The antigen binding call was “no binding”.

**Q.** With YRTRDAGY as the variant, how does the antigen binding call read?
**A.** The antigen binding call was “binds”.

**Q.** For YRGRTAAD, which antigen binding call is on record?
**A.** The antigen binding call was “binds”.

**Q.** With DKGGAVWT as the variant, how does the antigen binding call read?
**A.** Its antigen binding call is “no binding”.

**Q.** Which antigen binding call does the source give for SEARSSSA here?
**A.** The antigen binding call was “no binding”.
